Screens from PubChem.
Pf growth 96h: inhibits malaria parasite growth, 96 h. P. falciparum luciferase reporter growth, 96 h. actives 6.9% (n = 320,000). Potency, µM (highest dose often 28.7 µM), for inactives: at the top dose activity change, negative = inhibition, most hits filed as inhibitors. AID 504834; note: potency is the fitted concentration of half-maximal effect
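P. falciparum expressing integrated firefly luciferase, in erythrocytes at 2% hematocrit, 0.05% parasitemia, incubated with compounds 96 h at 37 C, 5% CO2. Growth inhibition read as loss of luminescence; two-generation exposure targets delayed-death apicoplast inhibitors.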
Lassa entry inh: blocks Lassa virus binding to or entry into cells; actives 1.2% (n = 300,000); Potency, µM (doses to about 37.9 µM), inactives show at the top dose activity change, negative = inhibition, most hits filed as inhibitors; Lassa virus pseudotype entry inhibition, cell reporter; calls by dose curve; tested in HEK293 cells; note: potency is the fitted concentration of half-maximal effect; nearly all actives have a fitted effect of over 50% in size
Pf growth 48h: inhibits P. falciparum growth in the first generation, 48 h. actives 5.9% (n = 310,000). Potency, µM (titrated, usually from 28.7 µM), without a hit: top-dose activity change, negative = inhibition, actives largely listed as inhibitors. AID 504832. P. falciparum luciferase growth in erythrocytes, 48 h; note: potency is the fitted concentration of half-maximal effect
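Erythrocytes infected with P. falciparum carrying an integrated firefly luciferase reporter (2% hematocrit, 0.1% parasitemia final) were exposed to compounds in RPMI 1640 with 0.5% Albumax at 37 C, 5% CO2. Growth inhibition was scored as reduced luminescence.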
MARV entry inh: blocks Marburg virus binding to or entry into cells; Marburg virus pseudotyped entry inhibition, cell reporter; Potency, µM (doses to about 37.8 µM), without a hit: at the top dose activity change, negative = inhibition, usual class: inhibitors; actives 1.8% (n = 300,000); calls by dose curve; tested in HEK293 cells; note: potency is the fitted concentration of half-maximal effect
HCMV antiviral: inhibitors of human cytomegalovirus; HFF cells, HCMV-luciferase reporter, 72 h; hits give low values; activity change, negative = inhibition, % at 57.5 µM; actives 4.5% (n = 410,000); AID 1259415; in the data active = activity change below about -60%; inconclusive = no clear call, values can overlap the other calls; inactive = above about -39%
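After 16 h attachment at 37C, HFF cells received test compound and HCMV-luciferase (1 PFU/cell); reporter luminescence read 72 h later, data normalized against buffer-only and known inhibitor Salinomycin.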
HCV inhibitor: inhibitors of hepatitis C virus infection; AID 651820; Huh7.5.1 HCVcc-Cre infection, luciferase reporter, 44 h; actives 3.4% (n = 340,000); Potency, µM (titrated, usually from 41.8 µM), without a hit: top-dose activity change, negative = inhibition, actives largely listed as inhibitors; note: potency is the fitted concentration of half-maximal effect
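Reporter virus HCVcc-Cre (~0.5 moi) infects cells exposed to compound; seeding density 1,000 cells/well with 4 h settling beforehand. Luminescence, 15 sec read, taken 44 h post-infection following a 15 min RT substrate incubation.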
* marks the source's active call; other numbers are inactive results; i = inactive; ? = inconclusive; nt = no result shown; [ ] = dose if it differs, or a comment. Rows were chosen to be rich in hits. Some 14% of all compounds tested hit in one or more screens of this group. Unless noted, calls come from the whole dose curve; as a rule, active = well fitted inhibition curve with a large enough effect; inconclusive = small, poorly fitted or top-dose-only effect, or another doubt; inactive = no such curve, though single readings can be large or run the other way. % is set by controls: 0 for no effect and ±100 for the full control effect.

SMILES	Pf growth 96h	Lassa entry inh	Pf growth 48h	MARV entry inh	HCMV antiviral	HCV inhibitor
COC(=O)c1ccccc1NC(=O)Cn1c(=O)n(Cc2ccc(C(=O)NCc3ccc4c(c3)OCO4)cc2)c(=O)c2ccccc21	nt	?	nt	26.5%[46.1 µM]	-24.2	nt
O=C(CC1CCCC1)Nc1cc(C(F)(F)F)ccc1-n1cncn1	-36.5%	nt	?	nt	-19.0	?
CC(C)Cn1c(-c2ccncc2)n[nH]c1=S	3.7µM*	-22.6%	2.5%	?	?	9.9%
Oc1cccc2ccc(/C=C/c3c(F)cccc3Cl)nc12	182.1%	18.3µM*	237.4%	?	45.1	11.2µM*
CC(C)(C)C(=O)Nc1cccc(-c2nnc(-c3cccc(NC(=O)C(C)(C)C)c3)o2)c1	?	-20.2%	4.65µM*	?	?	-3.8%
Brc1ccc(-c2csc(N3CCOCC3)n2)cc1	?	nt	i	nt	6.6	11.2µM*
COc1ccc(C(=O)N2CCNC(=O)C2CC(=O)Nc2ccc(C)c(C)c2)cc1 (stereo not drawn)	9.28µM*	?	11.1%	26.6%	-11.9	18.3%
CNC(=S)N(CCc1c(C)[nH]c2ccc(C)cc12)Cc1cc(OC)c(OC)c(OC)c1	10.4µM*	-26.0%	0.0%	-26.0%	7.2	-27.7%
CCOC(=O)N1CCN(C(=O)Nc2ccc(Cl)cc2)CC1	150.6%	6.4%	-18.3%	2.3%	-34.5	-4.2%
COc1cc(C(=O)N/N=C/c2cccc(Oc3ccccc3)c2)ccc1O	10.7%	-12.7%[46.1 µM]	19.7%	-13.4%[46.1 µM]	-77.6*	-12.9%
CC(C)(C)C(C(=O)Oc1ccccc1)c1ccccc1 (stereo not drawn)	?	nt	17.5%	nt	0.6	15.6%
CCc1nc(SCC(=O)N2CCCc3ccccc32)c2oc3ccccc3c2n1	?	18.3µM*	?	?	-18.9	11.2µM*
COc1ccccc1NC(=O)Cc1csc(NC(=O)c2ccccc2)n1	-17.6%	?	11.6%	-27.8%	-69.2*	7.08µM*
Cc1cc(C)cc(NC(=O)c2cc(S(=O)(=O)N3CCc4ccccc43)cn2C)c1	nt	?	nt	nt	-20.0	nt
O=C(NCC(c1cccnc1)N1CCN(c2ccccc2F)CC1)C(=O)Nc1ccc(F)cc1F (stereo not drawn)	nt	-3.2%[46.1 µM]	nt	nt	-12.6	nt
Cc1nc(SCC(=O)Nc2ccc(Cl)cc2C(F)(F)F)[nH]c(=O)c1Cc1ccccc1	nt	-17.4%[46.1 µM]	nt	1.8%[46.1 µM]	5.8	nt
CN(C1CCCCC1)S(=O)(=O)c1ccc(S(=O)(=O)N2CCCC2)cc1	1.65µM*	-6.3%	?	?	10.5	?
COc1ccc(-c2nc(SCC(=O)N3CCC(C)CC3)n[nH]2)cc1	nt	3.16µM*	nt	nt	14.0	nt
COC(=O)c1cc(CSC(=N)N)ccc1OCCC(C)C	6.57µM*	?	4.65µM*	?	-36.7	?
CCOC(=O)CCCCC(=O)c1[nH]c(=O)[nH]c1CSc1nnc2c3ccccc3n(C(C)C)c2n1	?	3.2%	?	?	?	12.8%
Cc1nnc(Sc2nc3ccccc3o2)c2ccccc12	nt	-19.4%	-25.5%	17.6%	69.3	?
CCOc1cc(CNCc2ccncc2)cc(Br)c1OCc1ccccc1F	?	?	?	?	-69.8*	7.94µM*
C#Cc1ccc(CN2CCN(CCCc3ccccc3)C(CCO)C2)cc1 (stereo not drawn)	?	?	-19.1%	3.5%[46.1 µM]	36.7	-26.9%
Nc1ccccc1SCC(=O)Nc1ccc2c(c1)OCCO2	25.0%	?	111.8%	?	6.5	11.5%
CC(C)C[C@H]1CNC(=O)C(=O)N1C[C@@H]1CCCN1C[C@H](CC(C)C)N1C[C@H](Cc2ccc(O)cc2)N(CCc2ccccc2)C(=O)C1=O	nt	nt	nt	nt	-24.7	nt
SMILES	Pf growth 96h	Lassa entry inh	Pf growth 48h	MARV entry inh	HCMV antiviral	HCV inhibitor
COc1ccc(-n2nc(C(=O)NCC(=O)Nc3cc(OC)c(OC)c(OC)c3)c3ccccc3c2=O)cc1Cl	11.2%	-27.1%	?	?	-3.3	?
COc1ccccc1N1CCN(Cc2cc(=O)oc3cc(C)cc(C)c23)CC1	nt	nt	nt	nt	-12.7	nt
NN1C(=O)/C(=C2/Sc3ccccc3N2CCCS(=O)(=O)O)SC1=S	0.0%	nt	8.8%	nt	-21.3	9.1%
CCCCc1nc2ccccc2c(NC(=O)CNC(C)(C)C)c1CCC	-24.6%	14.6%	-22.6%	2.3%[46.1 µM]	-20.5	?
O=C1NCCOC(=O)[C@H](Cc2ccc(F)cc2)C/C=C\C[C@@H]1CC(=O)N(CCO)Cc1ccccc1	nt	nt	nt	nt	-36.7	11.2µM*
CC(C)c1ccc(NC(=O)c2cc(S(=O)(=O)NCC3COc4ccccc4O3)ccc2F)cc1 (stereo not drawn)	2.94µM*	?	?	?	-13.4	?
Nc1ccn(C2OC(COP(=O)(O)O)C(O)C2O)c(=O)n1 (stereo not drawn)	nt	-14.9%[46.1 µM]	nt	?	-96.9*	?
COc1ccc(-c2cc(C(F)F)nc(-n3nc(C)cc3C)n2)cc1	?	-7.0%	8.28µM*	-1.7%	-24.5	?
COc1ccc(CCNC(=O)COc2ccc(S(=O)(=O)NC(C)C)cc2)cc1OC	47.6%	?	?	-20.1%[46.1 µM]	2.5	-13.2%
C[C@@H](N)[C@@H](O)c1ccc(O)c(O)c1	0.601µM*	?	0.0%	12.5µM*	nt	nt
O=C(COC(=O)c1c2ccccc2cc2ccccc12)NCC(F)(F)F	-13.4%	-13.5%	-24.2%	-3.4%	-19.0	11.2µM*
CC(=O)Nc1ccc(SC[C@H](c2ccccc2)N2CCN(CCc3ccccc3)CCC2=O)cc1	7.38µM*	nt	13.1µM*	nt	36.6	nt
COc1ccc(C(C)=O)cc1CC(C(=O)c1ccc(F)cc1)N(C)C (stereo not drawn)	10.4µM*	-0.8%	?	-29.0%[46.1 µM]	-20.5	-11.6%
CCOCCCn1c(SCC(=O)Nc2ccc(OC)cc2)nc2ccccc2c1=O	-20.3%	-0.9%[46.1 µM]	?	-4.5%[46.1 µM]	4.6	-9.8%
CCc1ccc(Nc2nnc(SCC(=O)c3c(N)n(C4CC4)c(=O)[nH]c3=O)s2)cc1	?	nt	20.4%	nt	0.0	-0.7%
Cc1c(C(C)C)c(=O)n(-c2ccc(S(=O)(=O)N3CCOCC3)cc2)n1C	22.7%	10.6%	14.0%	17.1%[46.1 µM]	-22.6	-9.9%
COc1ccccc1CN1CC(C(=O)NCc2cnn(C)c2)CCC1=O (stereo not drawn)	6.57µM*	-5.7%	9.5%	?	6.1	24.6%
O=C(Nc1ccccc1N1CCCC1)c1ccc(Br)o1	-11.9%	?	-24.6%	2.6%	-17.9	?
Cc1c(O)ccc(/C=N/Nc2nc(-c3cccnc3)nc3ccccc23)c1O	10.4µM*	nt	?	nt	-75.2*	25.1µM*
c1cncc(C(c2nnnn2C2CCCCC2)N2CCCCC2)c1 (stereo not drawn)	-3.5%	-0.2%[46.1 µM]	14.7µM*	-9.1%[46.1 µM]	-4.9	18.4%
